Data as given in PubChem BioAssay AID602314 (ICCB-Longwood Screening Facility, Harvard Medical School, 2012).
“And” between values parts separate entries of the source, which are not always exact repeats. Equal entries are not always repeated. About 110 (0.13%) of roughly 84,000 compounds were called active. Rule as the data show it: active = inhibition above about 30% (passing the limit was not always enough); inactive = the rest. The list comes from a sample in which actives are over-represented; it also holds similar structures and randomly drawn compounds. More than one record can exist for a structure, and the calls need not agree.

The compounds below were run on MgrA (MarR family transcriptional regulator), Staphylococcus aureus Newman (assay: modulators of MgrA DNA binding – biochemical, S. aureus Newman, fluorescence polarization, primary screen (AID 602314;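 also: 0% = protein plus DNA without compound and 100% = DNA alone without protein; higher means less MgrA bound to DNA so lower polarization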)). Details: stronger effect = higher value, concentration not given here.

inhibition, inactive:
Cc1ccc(C(=O)[C@@H]2[C@@H](C(C)(C)C)C(C#N)(C#N)[C@@]3(C)C=Cc4ccccc4N23)cc1 -0.85%
C=CCNC(=O)c1ccc(OCC=C)cc1 0.4%
NC(=O)c1ccccc1N=Cc1ccc2ccccc2c1 -2.2%
CCNc1sc(C(=O)OC)c(N)c1C#N 0.25%
CCn1c(=O)c2ccccc2n(CC(=O)c2ccc(C)cc2)c1=O -1.25%
O=C(CN1CCN(c2cccc(Cl)c2)CC1)c1ccc(Cl)cc1 6.3%
CC1OC(O[C@H]2/C=C/C=C/C=C/C=C/C=C/C=C/C=C/[C@H](C)[C@@H](O)[C@@H](C)[C@H](C)OC(=O)CC(O)CC(O)CCC(O)C(O)CC(O)CC3(O)C[C@H](O)C(C(=O)O)C(C2)O3)C(O)[C@H](N)C1O (some centres not stated) 2.9%
COc1cccc(O)c1C(=O)NCC(=O)O -1.1%
O=C1C(Nc2ccc(O)cc2)=C(n2nnc3ccccc32)C(=O)c2ccccc21 -0.3%
O=C(CC1CCCCC1)NCc1ccco1 1.25%
O=C(O)COc1ccc(NC(=O)c2ccccc2F)cc1 -2.2%
CC(C)(C)c1ccc(NC(=O)COC(=O)c2ccc(F)cc2F)cc1 4.8%
NCC1(N2CCCCC2)CCCCC1 -1.35%
O=C(Nc1ccccc1)OCC12COC(c3ccccc3)N1C(c1ccccc1)OC2 (configuration not stated) -1.5%
CCCN(c1ccc(C)cc1)c1nc(=O)c2cccnc2s1 0.75%
O=C(c1cnn2c(C(F)F)cc(-c3ccccc3)nc12)N1CCCC1 -0.35%
Cc1ccc2c(c1)c1c(n2CC(O)CNCc2ccccc2)CCCC1 (configuration not stated) -1.7%
C=CCn1c(=O)c(C(=O)NCC2CCCN2CC)c(O)c2cc(OC)c(OC)cc21 (configuration not stated) -0.05%
CCOC(=O)N1CCN(Cc2nc3c(c(=O)n(C)c(=O)n3C)n2CC)CC1 6.15%
CC(=O)N1N=C(c2c(-c3ccccc3)c3cc(Cl)ccc3[nH]c2=O)CC1c1cccc(Br)c1 (configuration not stated) -1.4%
COc1ccc(Nc2nc(Cl)nc(NCCN3CCOCC3)n2)c(OC)c1 0.3%
OC1(C(F)(F)F)CC(c2ccccc2)=NN1c1cccc2cccnc12 (configuration not stated) -1.3%
CC(=O)Oc1ccc(C2NC(C(=O)O)CS2)cc1 (configuration not stated) -3.3%
COc1cccc(CNn2cn[nH]c2=S)c1OCc1ccccc1 0.8%
Cc1nc2ccc(C(=O)OCCC(F)(F)F)cc2[nH]1 -0.25%
COc1ccc(O)c(/C=N/NC(=O)c2ccn(Cc3ccc(Cl)cc3)n2)c1 2.4%
N=Cc1c(O)n(-c2ccccc2)c2ccccc12 4.8%
C=CCNC(=O)c1cc(Br)cs1 0.6%
CCOC(=O)C1=C(C)N(C)C(C)=C(C(=O)OCC)C1c1ccccc1F -0.1%
c1ccc(CNC2C3CC4CC(C3)CC2C4)nc1 (configuration not stated) -6%
CSc1n[nH]c(-c2ccc(Cl)cc2)c1C#N -2.1%
Cc1ccc2c(c1)NC(c1cc(Cl)cc(Cl)c1O)c1cccn1-2 (configuration not stated) 0.6%
O=C1NC(=S)N(c2ccc(Br)cc2)C(=O)/C1=C/c1ccsc1 24.2%
Cc1ccc(C(=O)OCC2OC(C#N)CC2OC(=O)c2ccc(C)cc2)cc1 (configuration not stated) -3.65%
CC1CN(S(=O)(=O)c2ccc3c4c(cccc24)C(=O)N3)CC(C)O1 (configuration not stated) 0.25%
O=C(Nc1ccccc1C(=O)N1CCCC1)Oc1ccccc1 -0.95%
COc1ccccc1NC(=O)C1CC(=O)N(CCc2ccccc2)C(=Nc2ccccc2)S1 (configuration not stated) 0.9%
NC(=O)c1sccc1NS(=O)(=O)c1ccc(Cl)c(Cl)c1 2.05%
O=[N+]([O-])c1ccc(Oc2cccc(Cl)c2)nc1 -0.6%
Cn1nnc(NC(=O)COc2ccccc2)n1 -1.4%
CCOC(=O)C1CCCN(c2c3c(nc4cc(-c5ccc(C)cc5)nn24)CCC3)C1 (configuration not stated) -2.15%
OCC(O)CN(c1ccccc1)c1ccccc1 (configuration not stated) -1.8%
Cn1c(-c2ccccc2)c[n+]2c1CCCCC2 -2.6%
CCOC(=O)c1sc(SC)c2c1CC(c1ccc(C)cc1)CC2=O (configuration not stated) -0.2%
Cc1onc(-c2ccccc2)c1C(=O)N=C(N)c1ccc(Cl)cc1 -1.9%
COc1cc(C)nc(NN)n1 2.8%
O=C(O)c1ccccc1Cc1cccs1 -3.8%
O=C(CCSc1ccc(Cl)cc1)Nc1ccc(F)c(F)c1F 0.15%
COc1ccc(C)c2c1CCCC2=O -1.4%
CCSc1nnc2c(n1)OC(c1cccc(OC)c1)Nc1ccccc1-2 (configuration not stated) -1.3%
CCCc1c(C)nc2c(C)cccc2c1SCCC(=O)O 0%
Cc1ccccc1CNCc1cccs1 -3.4%
N#C/C(=C\C=C\c1ccccc1)c1nc2ccccc2[nH]1 9.2%
CCC(=O)Nc1cc(NC(=O)c2ccco2)ccc1C -1.65%
CC(C)(C)C/C(=N/O)c1ccccc1 0.2%
O=C1CCCN1c1ccc(OC(F)(F)F)cc1 -1.5%
CCOC(=O)CC1=C(C(=O)OCC)C(c2c(F)cccc2Cl)C(C#N)=C(N)O1 (configuration not stated) 0.2%
O=C(NN=c1c(=O)c2ccccc2c1=O)c1ccncc1 1.9%
O=C(c1ccco1)N1CCN(c2cnn(-c3ccccc3)c(=O)c2Cl)CC1 -0.95%
NC(=O)c1c(NC(=O)c2ccccc2)sc2c1CCCC2 0.05%
CSc1ncnc2sc(-c3ccccc3)cc12 0.75%

inhibition, 104% (active) and 0.85% (inactive):
CC[N+](C)(CC)CCC[n+]1c(-c2ccccc2)c2cc(N)ccc2c2ccc(N)cc21
